# According to PubChem BioAssay (Tox21):
# Results filed as inconclusive are left out. Entries that show only a call come without a potency. Active and inactive are the calls of the source. Calls come from the whole dose curve; as a rule, active = well fitted cell-killing curve with a large enough effect in the repeat runs; inconclusive = weak or mixed curves; inactive = flat fitted curve, though single readings scatter.
# Assay: qHTS assay to identify small molecule antagonists of the estrogen related receptor (ERR) signaling pathway - cell viability counter screen (AID 1224818);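 note: viability measured after 17.5 h of compound exposure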
# Details: ERR reporter cell line viability counter screen; series mostly up to 46.1 µM
# In short: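 Quantitative high-throughput viability counter screen in ERR cells. Compounds (DMSO) incubated 17.5 h at 37 C; read-out was CellTiter-Fluor fluorescence.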
row,Structure (SMILES),Potency
1,N[C@@H](CCCC(=O)O)C(=O)O,inactive
2,O=C(O)Cc1c[nH]c2ccc(O)cc12,inactive
3,CC1CNCCN1S(=O)(=O)c1cccc2cnccc12 (stereo not given),inactive
4,NC[C@@H]1O[C@H](c2ccccc2)Cc2c1ccc(O)c2O,inactive
5,CC(C)NC[C@@H](O)c1ccc(O)c(O)c1,inactive
6,CN1C2CCC1CC(OC(=O)C(O)c1ccccc1)C2 (stereo not given),inactive
7,CS(=O)(=O)c1cccc(CNc2nc(Nc3ccc4c(c3)CCC(=O)N4)ncc2C(F)(F)F)c1,inactive
8,CCCCCC(O)CCCC(=O)O (stereo not given),inactive
9,NC1C=CC=C(C(=O)O)C1 (stereo not given),inactive
10,O=C1NC(=O)/C(=C/c2ccc(-c3ccc(F)cc3O)o2)S1,inactive
11,NCCCCNCCCN,inactive
12,CN(C)CCCc1cc(C(=O)Nc2ccc(-c3ccncc3)cc2)ccc1O,inactive
13,Cc1ccc2c(c1)C(N1CCN(C)CC1)=Nc1cccnc1N2,inactive
14,NS(=O)(=O)c1ccc(-n2nc(C(F)(F)F)cc2-c2ccc(Cl)cc2)cc1,inactive
15,CC(C)C[C@H](NC(=O)[C@H](O)[C@H](N)Cc1ccccc1)C(=O)O,inactive
16,CSc1nc(N)c2ncn([C@@H]3O[C@H](COP(=O)(O)OP(=O)(O)OP(=O)(O)O)C(O)[C@H]3O)c2n1 (stereo not given in full),inactive
17,CCNC(=O)[C@H]1O[C@@H](n2cnc3c(N)nc(NCCc4ccc(CCC(=O)O)cc4)nc32)[C@H](O)C1O (stereo not given in full),inactive
18,OC[C@H]1O[C@@H](n2cnc3c(NC4CCCCC4)ncnc32)[C@H](O)[C@@H]1O,inactive
19,NC1(C(=O)O)CCCCC1,inactive
20,O=C(O)c1cc2cc(Cc3cccnc3)ccc2o1,inactive
